Screens (PubChem)
Shown are actives, neighbours in structure and some others; about 11% of the full set was active somewhere.
FLuc inh = Firefly luciferase inhibition profiling of diverse chemical library using quantitative high-throughput screening; Luciferin 4-monooxygenase (Photinus pyralis), P08659; purified P. pyralis luciferase, luminescence, biochemical; Potency, µM (doses to about 115 µM), most hits filed as inhibitors; actives 2.5% (n = 76,000); active = well fitted curve in the direction sought with a large enough effect; inconclusive = small, poorly fitted or top-dose-only effect, or another doubt; inactive = no such curve, though single readings can be large; an effect the other way counts as inactive or inconclusive; also: % is scaled to controls: 0 for no effect and ±100 for the full control effect; nearly all actives have a fitted effect of over 65% in size
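Luminescence read by CCD imager after adding enzyme (10nM final) to wells holding compound, titrated in qHTS. Substrates 10uM each D-luciferin and ATP; buffer 50mM Tris acetate pH 7.5, 10mM Mg acetate, Tween-20, BSA.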
hNpr1 antagonist = Natriuretic polypeptide receptor (hNpr1) antagonism - Primary qHTS. Atrial natriuretic peptide receptor 1 (Homo sapiens), P16066. HEK293 hNpr1 GloSensor cGMP, ANP-stimulated luminescence. Potency, µM (doses to about 46.3 µM), for inactives: top-dose activity change, negative = inhibition, hits mostly inhibitors. actives 1.6% (n = 76,000); also: % is scaled to controls: 0 for no effect and ±100 for the full control effect; nearly all actives have a fitted effect of over 60% in size
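Compound pre-incubated 30 min at room temperature on GloSensor-loaded HEK293 cells stably carrying hNpr1 and the pGS-40F cGMP biosensor. Stimulation uses hNppA at 0.1 nM final; luminescence is taken at baseline and 20 min post-agonist.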
NIH3T3 tox = Cytotoxic Profiling in NIH 3T3 Cell Line of Diverse Libraries Using Quantitative High-Throughput Screening; NIH 3T3 viability, CellTiter-Glo ATP luminescence, 48-72 h; Potency, µM (highest dose often 96.7 µM), inactives show at the highest dose activity change, negative = cytotoxicity, hits mostly inhibitors; actives 4.3% (n = 94,000); AID 1345082, 2018; active = well fitted curve in the direction sought with a large enough effect; inconclusive = small, poorly fitted or top-dose-only effect, or another doubt; inactive = no such curve, though single readings can be large; an effect the other way counts as inactive or inconclusive; also: % is scaled to controls: 0 for no effect and ±100 for the full control effect; nearly all actives have a fitted effect of over 55% in size
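Viability of NIH 3T3 cells after 48 or 72 hr compound treatment at 37 °C was assessed by CellTiter-Glo, with luminescence imaged following a 10 min room-temperature step.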
HEK293 tox = Cytotoxic Profiling in HEK 293 Cell Line of Diverse Libraries Using Quantitative High-Throughput Screening. HEK 293 viability, ATP luminescence (CellTiter-Glo), 48-72 h. Potency, µM (doses to about 115 µM), for inactives: at the top dose activity change, negative = cytotoxicity, actives largely listed as inhibitors. actives 6.6% (n = 94,000); active = well fitted curve in the direction sought with a large enough effect; inconclusive = small, poorly fitted or top-dose-only effect, or another doubt; inactive = no such curve, though single readings can be large; an effect the other way counts as inactive or inconclusive; also: % is scaled to controls: 0 for no effect and ±100 for the full control effect; nearly all actives have a fitted effect of over 60% in size
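Cells seeded first (HEK 293, 250 cells/well), then compound added by pintool. Incubation ran 48 or 72 hr at 37 degree Celsius. CellTiter-Glo was added and luminescence imaged after 10 min at room temperature.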
NPR1 antag cnf = Natriuretic polypeptide receptor (hNpr1) antagonism - Confirmation. HEK293 hNpr1 cGMP GloSensor luminescence, ANP-stimulated. actives 76% (n = 1,400). shares compounds with hNpr1 antagonist. Potency, µM (highest dose often 57.6 µM), for the others: at the highest dose activity change, negative = inhibition, most hits filed as inhibitors; also: nearly all actives have a fitted effect of over 70% in size
Npr2 selectivity = Natriuretic polypeptide receptor (hNpr2) antagonism - Subtype selectivity assay. AID 1347046, 2019. Potency, µM (top dose mostly 57.6 µM), without a hit: at the top dose activity change, negative = inhibition, hits mostly inhibitors. HEK293 hNpr2 GloSensor cGMP luminescence, CNP-stimulated. actives 67% (n = 1,400). shares compounds with hNpr1 antagonist; also: nearly all actives have a fitted effect of over 70% in size
Target sequence (P20594 whole entry, looked up): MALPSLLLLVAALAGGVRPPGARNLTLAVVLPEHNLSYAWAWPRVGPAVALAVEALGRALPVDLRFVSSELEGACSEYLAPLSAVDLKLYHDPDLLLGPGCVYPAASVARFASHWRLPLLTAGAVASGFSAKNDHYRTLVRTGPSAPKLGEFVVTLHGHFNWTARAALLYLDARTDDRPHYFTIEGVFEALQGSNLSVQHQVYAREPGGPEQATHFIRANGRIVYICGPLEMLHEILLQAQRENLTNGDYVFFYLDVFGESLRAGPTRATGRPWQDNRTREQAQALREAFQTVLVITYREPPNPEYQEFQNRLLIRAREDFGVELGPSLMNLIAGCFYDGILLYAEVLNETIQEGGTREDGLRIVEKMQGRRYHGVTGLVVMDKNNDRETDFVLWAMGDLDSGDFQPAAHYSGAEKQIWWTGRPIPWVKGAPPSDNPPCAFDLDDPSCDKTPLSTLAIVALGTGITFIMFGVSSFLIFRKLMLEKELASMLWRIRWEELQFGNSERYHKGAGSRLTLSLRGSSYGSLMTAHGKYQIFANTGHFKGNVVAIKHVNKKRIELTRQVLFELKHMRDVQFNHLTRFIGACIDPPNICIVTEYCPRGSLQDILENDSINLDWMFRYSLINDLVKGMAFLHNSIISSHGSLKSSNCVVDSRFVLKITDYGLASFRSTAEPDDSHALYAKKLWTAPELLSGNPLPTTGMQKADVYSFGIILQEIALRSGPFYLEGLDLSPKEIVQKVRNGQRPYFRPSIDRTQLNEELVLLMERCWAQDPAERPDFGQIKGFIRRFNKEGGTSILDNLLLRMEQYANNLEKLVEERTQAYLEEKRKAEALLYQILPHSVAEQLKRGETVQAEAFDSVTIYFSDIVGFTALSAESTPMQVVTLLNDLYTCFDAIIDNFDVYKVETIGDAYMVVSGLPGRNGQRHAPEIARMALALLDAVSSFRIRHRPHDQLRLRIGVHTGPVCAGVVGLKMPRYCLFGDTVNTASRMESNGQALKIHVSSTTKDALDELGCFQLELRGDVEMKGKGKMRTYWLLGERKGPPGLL
FLuc inh counter = Natriuretic polypeptide receptor (hNpr1) antagonism - Confirmation firefly luciferase (FLuc) inhibition counterscreen. shares compounds with hNpr1 antagonist. purified FLuc enzyme, luminescence, Km substrate. Potency, µM (doses to about 57.6 µM), without a hit: at the highest dose activity change, negative = inhibition, most hits filed as inhibitors. actives 0.7% (n = 1,400); active = well fitted curve in the direction sought with a large enough effect; inconclusive = small, poorly fitted or top-dose-only effect, or another doubt; inactive = no such curve, though single readings can be large; an effect the other way counts as inactive or inconclusive; also: 0% is about no effect
GloSensor cGMP = Natriuretic polypeptide receptor (hNpr1) antagonism - Counterscreen GloSensor control cell line. AID 1347051, 2019. actives 69% (n = 1,400). Potency, µM (top dose mostly 57.6 µM), for the others: top-dose activity change, negative = inhibition, actives largely listed as inhibitors. shares compounds with hNpr1 antagonist. HEK293 GloSensor cGMP, SNP-stimulated, luminescence; also: % is scaled to controls: 0 for no effect and ±100 for the full control effect; nearly all actives have a fitted effect of over 70% in size
* hit, by the source's call; i = inactive; ? = inconclusive; nt = no result given; [ ] = dose if it differs, or a comment. Unless noted, calls follow the shape of the full dose curve. Potency is read from the fitted curve at half-maximal effect.

SMILES | FLuc inh | hNpr1 antagonist | NIH3T3 tox | HEK293 tox | NPR1 antag cnf | Npr2 selectivity | FLuc inh counter | GloSensor cGMP
OCC1CN(c2ccncn2)CC12CCN(Cc1cc(F)c(F)c(F)c1)CC2 (centres undefined) | i | ? | -38% | ? | ? | -28% | -1% | -28%
Cc1nn2c(c1-c1ccccc1-c1ccccc1)N(Cc1ccc(O)cc1)CCC2 | i | 3.5µM* | 8.9µM* | 7.9µM* | 2.8µM* | 5µM* | 2%[86.2 µM] | 3.5µM*
CN1C(=O)C2(CCN(C(=O)c3ccccc3F)C2)c2ccccc21 (centres undefined) | i | 3%[70.6 µM] | -17%[138 µM] | ? | nt | nt | nt | nt
O=C(COc1ccc(F)cc1)N1CCC(Oc2ccc(-c3noc(C4CC4)n3)cc2)C1 (centres undefined) | i | 11µM* | ? | ? | ? | ? | -2% | 31µM*
CN1C[C@@H](NC(=O)c2ccc(F)cc2)C[C@H]1c1nc(-c2ccccc2)no1 | ? | -8%[70.6 µM] | -13%[174 µM] | ? | nt | nt | nt | nt
COc1cccc(CC(=O)N2CCC(n3cc(-c4nc(-c5ccccc5)no4)nn3)CC2)c1 | i | 10µM* | ? | 32µM* | 11µM* | 11µM* | -23% | 12µM*
Cc1ccccc1-c1cnc2[nH]cc(CC(=O)NC3CC3)c2c1 | i | 14µM* | ? | ? | 13µM* | 18µM* | 13%[86.2 µM] | 13µM*
O=C(c1ccccc1)N1CCCC(C(=O)N2CCC(c3nc4ncccc4[nH]3)CC2)C1 (centres undefined) | nt | nt | -18% | -8% | nt | nt | nt | nt
COc1ccc(CCNC(=O)CC(c2cccc(F)c2)c2cn(C)c3ccccc23)cc1OC (centres undefined) | i | 18µM* | 22µM* | 20µM* | 24µM* | 27µM* | 4% | 27µM*
Cc1cnc(C(=O)N2CC(Oc3ccc(-c4nc(-c5ccccc5)no4)cc3)C2)cn1 | i | -13% | -21% | -23% | nt | nt | nt | nt
O=C(CN1C(=O)NC(c2ccc(Cl)cc2)C2=C1COC2=O)Nc1ccc(F)c(Cl)c1 (centres undefined) | i | ? | 40µM* | ? | ? | ? | -6% | ?
C[S+](=O)([O-])Nc1cccc(-c2cc3c(ccn3Cc3cccnc3)c(C3=CCOCC3)n2)c1 | i | -10% | ? | ? | nt | nt | nt | nt
O=C(Cn1nc2c(cc1=O)CCCCC2)Nc1nc2ccccc2s1 | i | 3% | -7% | ? | nt | nt | nt | nt
CCOC(=O)C1CCN(C(=O)c2cn3cc(-c4cccc(C(F)(F)F)c4)sc3n2)CC1 | nt | nt | -30% | i | nt | nt | nt | nt
CCC[C@H]1CN(Cc2ccccc2C#N)C[C@@H]1NS(C)(=O)=O | i | 2% | -7% | i | nt | nt | nt | nt
COc1ccc(C2Cn3cnc(C(=O)N4CCC(C(=O)NCCc5ccccc5)CC4)c3CO2)cc1 (centres undefined) | i | 2% | i | 11% | nt | nt | nt | nt
COCc1nc(-c2ccc(OC3CCN(C(=O)c4nn(C)c5ccccc45)C3)cc2)no1 (centres undefined) | i | 11µM* | ? | ? | 19µM* | 19µM* | 0% | 19µM*
COc1ccccc1CN1CCc2nc(C(=O)NCc3cccc(F)c3)oc2CC1 | i | -3%[70.6 µM] | ? | ? | nt | nt | nt | nt
O=C(NCC1CC1)c1ccc2nnc(-c3ccc(Cl)cc3)n2c1 | nt | nt | ? | -27%[172 µM] | nt | nt | nt | nt
COc1cccc(C(=O)N2CCC3(C2)NC(=O)N(Cc2ccc(Cl)cc2)C3=O)c1 (centres undefined) | i | ? | ? | ? | ? | ? | 1% | -29%
C[S+](=O)([O-])CCn1ncc2cc(OCC3CCN(C(=O)OC4CCCC4)CC3)ccc21 | i | 10µM* | ? | ? | 11µM* | 11µM* | -18% | 9.7µM*
C=CCC(=O)N(CC1CCN(CCc2ccccc2C)CC1)C1CCCC1 | i | -2% | ? | ? | nt | nt | nt | nt
O=C(c1ccccc1Cl)N1CCCN(c2ccnc3ccnn23)CC1 | nt | nt | ? | -24% | nt | nt | nt | nt
O=C(CCC1CCCN(Cc2cccn2-c2nccs2)C1)Nc1ccccc1F (centres undefined) | i | -7% | -24% | -28% | nt | nt | nt | nt
COCCOC1CN(C2CCN(Cc3cccc(F)c3)CC2)C12CCCCC2 (centres undefined) | i | -3% | -26% | ? | nt | nt | nt | nt
SMILES | FLuc inh | hNpr1 antagonist | NIH3T3 tox | HEK293 tox | NPR1 antag cnf | Npr2 selectivity | FLuc inh counter | GloSensor cGMP
O=C(c1ccc(F)cc1)N1CCC2(CC1)CC(c1cccc(C(F)(F)F)c1)=NO2 | i | -24% | ? | ? | nt | nt | nt | nt
COc1ccc(C(=O)NCCc2noc(-c3ccccc3)n2)cc1F | i | ? | ? | ? | ? | -17% | 1% | 7%
O=C(NCCCc1ccccc1)C1CCCN(c2nc3ncccc3o2)C1 (centres undefined) | i | 13% | -17% | -27% | nt | nt | nt | nt
COc1ccc(S(=O)(=O)N2CCc3c(C(=O)NCc4cccc(F)c4)cccc32)cc1 | i | ? | -25% | ? | ? | ? | -13% | ?
CC1=NS(=O)(=O)N(C)C=C1C(=O)OCc1nc(-c2cccc(Cl)c2)no1 | i | 14µM* | -19% | ? | 22µM* | ? | 0% | ?
COc1cccc(CNC(=O)c2ccc3nnc(-c4cc[nH]c4)n3c2)c1 | nt | nt | -28% | -3% | nt | nt | nt | nt
O=C1COc2ccc(NCCOc3ccccc3)nc2CN1Cc1ccccc1F | i | 22µM* | ? | ? | 31µM* | 35µM* | 3%[86.2 µM] | 31µM*
Cc1cc(=O)n(CC(=O)Nc2ccc(Br)cc2F)c(N(C)Cc2ccccc2)n1 | i | ? | ? | ? | 22µM* | 19µM* | 0% | 19µM*
O=C(CCc1ccccc1)N1CCC(N2C(=O)[C@H]3CN(Cc4ccccc4)C[C@H]3C2=O)CC1 | nt | nt | -25% | ? | nt | nt | nt | nt
